For 40 molecules, growth inhibition results are on record in PubChem BioAssay (NCI).

This is part of a sample that, as a whole, favours compounds with a hit. Of some 79,000 tested, about 15% had one in any assay. Unmarked numbers belong to inactive results. The source made the active and inactive calls. Cut-off read from the data, not from the text of the source: active = growth inhibition above about 70%; inactive = the rest.

One assay is described as follows: NCI Yeast Anticancer Drug Screen. Data for the rad50 strain (AID 155).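 Note: 0% = growth of vehicle-only cultures of the same strain.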 The settings on record: S. cerevisiae rad50 strain growth inhibition; at 50.0 µM; stronger effect = higher value. In a few lines: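 A DNA repair-deficient yeast mutant serves as the test organism; compound-induced growth inhibition is calculated against vehicle-treated cells.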
Take `O=C1CSc2ccccc2-n2cccc21`: the growth inhibition is 9.55%.

As for `CCCc1cc2c(cc1CS(=O)(=O)CC)OCO2`, the growth inhibition is -9.1%.

In the case of `CS(=O)(=O)C(c1nc2nnc(NC(=O)Nc3ccc(Cl)cc3)n2[nH]c1=O)c1nc2nnc(NC(=O)Nc3ccc(Cl)cc3)n2[nH]c1=O`, the growth inhibition was 32.2%. In the case of `COc1cc(C2c3cc4c(cc3OC3(O)C=C(C)OC(=O)C23)OCO4)cc(OC)c1OC` (centres undefined), the growth inhibition is 12.1%. In the case of `CC(C)OCc1cccc2ccnc(COC(C)C)c12`, the growth inhibition is 20.8%.

Regarding `COc1cc2c(cc1OC)-c1nc(Nc3ccccc3)sc1CC2`, the growth inhibition is 43.4%. Consider `NC(=O)CCSC(=S)N1CCOCC1`, for which the growth inhibition was -8.55%. Same read-out and setting: next, `CC1=C(c2ccccc2)C(=O)OC1=O`: 52.5%. As for `CC1=C(C)CC2C(=O)C(C(O)CC(C)C)=CC(=O)C2C1` (centres undefined), the growth inhibition was 97.8% (active).

A further assay can be described thus: NCI Yeast Anticancer Drug Screen. Data for the mec2-1 strain (AID 157). The note with it: S. cerevisiae mec2-1 strain, at 5.0 µM (retest, dose inferred, filed as 0.5), stronger effect = higher value. The method in brief: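 Cells of the genetically defined mec2-1 yeast strain are incubated with test compound. Inhibition of growth is calculated against vehicle-treated controls.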
Turning to `N#C/C(=C\C(Cl)=C/c1ccccc1)C(N)=S`, the growth inhibition is 45%. As for `CC[N+](C)(CC)CCC(=O)/C=C/c1ccccc1`, the growth inhibition is 11%. `CC(=O)n1c(=S)n(C(C)=O)c2ccccc21`: the growth inhibition was -16%. The same measure, in the same setting: next, `Nc1ccccc1/C=C1/Sc2cc[nH]c2C1=O`: 1%.

Take `C=C1CC2(CCCC3(CC(=C)C(=O)O3)C2(C)C)OC1=O` (centres undefined): the growth inhibition is 14%. In the case of `O=C1/C(=C\c2ccc(Cl)cc2Cl)Sc2scc(-c3ccc(O)c(O)c3)[n+]21`, the growth inhibition was 6%. On the same count and under the same terms, next, `COc1cc(OC(C)C)cc2c1C(=O)C(C(O)(O)C(F)(F)F)=CC2=O`: 11%. As for `Cc1c(N=Nc2ccc(Br)cc2)c(-c2ccccc2)nn1C(N)=S`, the growth inhibition is 1%. Still for that read-out and setting: next, `COc1ccc2nc3c([N+](=O)[O-])ccc(NCCCN(C)C)c3c(N)c2c1`: 9%. Still for that read-out and setting: next, `CN(C)CCC[Si]1(C)c2ccccc2CCc2ccccc21`: -5%. Regarding `CC(=O)N(C)c1cc(NCc2ccccc2)ccc1OCc1ccccc1`, the growth inhibition was 12%. Regarding `ClCCOCCOc1c(Cl)cc(Cl)c(Cl)c1Cl`, the growth inhibition was 0%. Regarding `Nc1ccc2nc(N)sc2c1`, the growth inhibition is -6%. In the case of `CC(C)(C)c1cc(C2c3cc4c(cc3OC(O)(CO)C2C(=O)O)OCO4)cc(C(C)(C)C)c1O` (centres undefined) (tested in a mixture with another compound), the growth inhibition was -6%.

`COc1ccc(C2COc3c(ccc(O)c3O)C2)cc1OC` (centres undefined): the growth inhibition is 1%. `Cc1ccc(OCC2CO2)c(Br)c1` (centres undefined): the growth inhibition is 1%. `CCN(CC)CCNc1ccc(C)c2sc3c(OC)cccc3c(=O)c12`: the growth inhibition is -1%. Take `CC(C)C(O)C(C)C`: the growth inhibition was 0%. Take `O=C1CSC2(CCN(CCCN3c4ccccc4Sc4ccc(Cl)cc43)CC2)N1`: the growth inhibition is -4%. On to `C1=CN2C(c3ccccc3)=NN(c3ccccc3)[C@@H]2c2ccccc21`, for which the growth inhibition is -6%. Consider `CC(=O)Nc1ccc(-c2csc(Nc3ccnc4cc(Cl)ccc34)n2)cc1`, for which the growth inhibition was -4%.

Regarding `O=C(Nc1ccc(/C=C/c2ccc(NC(=O)c3cc(S(=O)(=O)O)c4cccnc4c3O)cc2S(=O)(=O)O)c(S(=O)(=O)O)c1)c1cc(S(=O)(=O)O)c2cccnc2c1O`, the growth inhibition is 26%. Take `COc1ccccc1C1C2=C(COC2=O)OC(C)(C)Oc2cc3c(cc21)OCO3` (centres undefined): the growth inhibition was -13%. As for `COC(=O)CSc1n[nH]c(-c2ccc(O)c([N+](=O)[O-])c2)n1`, the growth inhibition was 31%.

Regarding `COc1ccc(CN2CCCN(Cc3ccc(OC)cc3OC)C2c2cccc([N+](=O)[O-])c2O)c(OC)c1`, the growth inhibition was 11%.

For `Oc1c(Cl)cc(C(c2cc(Cl)c(O)c(Cl)c2)C(Cl)(Cl)Cl)cc1Cl`, the growth inhibition was 95% (active). Regarding `Cc1cc(Cl)cc2c1NC(=O)C2(O)C/C(=N/NC(=O)CC#N)c1cccc([N+](=O)[O-])c1` (centres undefined), the growth inhibition is -13%.

On to `COc1ccc(C2Oc3ccc(Cl)cc3C=C2[N+](=O)[O-])cc1` (centres undefined), for which the growth inhibition is 99% (active). Still for that read-out and setting: next, `CN(Cc1cc(Cl)cc(Cl)c1O)Cc1c(O)ccc2ccccc12`: 14%; `Cc1c(NC(=O)/C(=N/NC(=S)N=N)C2C(=O)CC(C)(C)CC2=O)c(O)c2ccccc2c1O`: 7%; `O=C1CCC(Cc2ccccc2Br)C(=O)N1` (centres undefined): -1%.

`O=C1CSc2ccccc2-n2cccc21`: the growth inhibition was 11%. Same read-out and setting: next, `CCCc1cc2c(cc1CS(=O)(=O)CC)OCO2`: -4%; `CS(=O)(=O)C(c1nc2nnc(NC(=O)Nc3ccc(Cl)cc3)n2[nH]c1=O)c1nc2nnc(NC(=O)Nc3ccc(Cl)cc3)n2[nH]c1=O`: -20%. Regarding `COc1cc(C2c3cc4c(cc3OC3(O)C=C(C)OC(=O)C23)OCO4)cc(OC)c1OC` (centres undefined), the growth inhibition was 4%.

Take `CC(C)OCc1cccc2ccnc(COC(C)C)c12`: the growth inhibition was 8%. `COc1cc2c(cc1OC)-c1nc(Nc3ccccc3)sc1CC2`: the growth inhibition was -1%. Still for that read-out and setting: next, `NC(=O)CCSC(=S)N1CCOCC1`: -5%. For `CC1=C(c2ccccc2)C(=O)OC1=O`, the growth inhibition was 2%. On to `CC1=C(C)CC2C(=O)C(C(O)CC(C)C)=CC(=O)C2C1` (centres undefined), for which the growth inhibition is -5%.
